The text below walks through data of PubChem BioAssay AID1440 (NMMLSC, 2008).

Structures are written as SMILES. Hit rate of the full screen: of about 220,000 compounds, fewer than 10 were called active. Another 92% or so got no clear call; they are omitted. The rule behind the calls is not given here. Not all results are given here.

Guanine nucleotide-binding protein G(o) subunit alpha (Homo sapiens) + Regulator of G-protein signaling 19 (Homo sapiens), sequence (P09471 whole entry, looked up): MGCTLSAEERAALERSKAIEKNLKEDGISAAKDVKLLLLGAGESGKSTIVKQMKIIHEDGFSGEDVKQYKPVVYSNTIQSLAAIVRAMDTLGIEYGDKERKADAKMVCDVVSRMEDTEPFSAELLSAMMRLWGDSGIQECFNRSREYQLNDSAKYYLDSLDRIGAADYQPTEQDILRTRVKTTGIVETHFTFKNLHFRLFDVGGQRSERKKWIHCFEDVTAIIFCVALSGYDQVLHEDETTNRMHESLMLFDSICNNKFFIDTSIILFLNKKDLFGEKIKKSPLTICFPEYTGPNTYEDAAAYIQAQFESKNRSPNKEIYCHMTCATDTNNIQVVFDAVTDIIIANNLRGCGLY
Guanine nucleotide-binding protein G(o) subunit alpha (Homo sapiens) + Regulator of G-protein signaling 19 (Homo sapiens), sequence (P49795 whole entry, looked up): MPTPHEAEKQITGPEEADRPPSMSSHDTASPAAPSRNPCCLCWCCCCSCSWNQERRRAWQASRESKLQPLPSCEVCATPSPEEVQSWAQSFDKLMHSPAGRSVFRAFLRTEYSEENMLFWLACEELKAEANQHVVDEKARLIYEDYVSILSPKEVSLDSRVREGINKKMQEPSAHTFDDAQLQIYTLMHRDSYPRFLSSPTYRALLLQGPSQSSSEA

This experiment addresses Guanine nucleotide-binding protein G(o) subunit alpha (Homo sapiens) + Regulator of G-protein signaling 19 (Homo sapiens) (UniProt P09471+P49795). Put plainly: regulators of RGS19 binding to Galphao, biochemical, multiplexed bead flow cytometry (AID 1440).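 Note: fluorescent Galpha o activated by aluminum fluoride binding bead-coupled RGS19.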 The conditions noted are these: at 10 µM. Background: A flow cytometer gives signals particle by particle.
Consider `COC(/C=C/Nc1ccc(C)cc1)=C(C#N)C#N`, for which the binding response (% of control) was determined as 71.7%. For `COc1ccccc1/C=C/C(=O)OCC(=O)c1c(N)n(C)c(=O)n(C)c1=O`, the binding response (% of control) was found to be 109%. The figure for `CCN(CC(=O)Nc1ccccc1OC)C(=O)C1CC2C=CC1C2` (stereo not drawn) is 180%. The same measure for `CCN(CC)C(=O)c1sc(NC(=O)c2cccnc2)c(C(=O)OC)c1C`: 128%; for `CN1C(=O)C2(N=c3ccccc3=N2)c2ccccc21`: 103%.

On to `CS(=O)(=O)N1CCN(C(=O)c2cc(-c3cccs3)nc3ccccc23)CC1`, for which the binding response (% of control) was 103%.

As to `O=C(O)c1cc(-c2ccccn2)n[nH]1`, the binding response (% of control) was found to be 106%. Consider `Cc1cc(C)cc(-n2c(C)c3c(C)nnc(C)c3c2C)c1`, for which the binding response (% of control) is 121%.

As to `OC1C2(Cc3ccccc3)CN3CCN(C2)CC1(Cc1ccccc1)C3` (stereo not drawn), the binding response (% of control) came to 71.2%. The figure for `COc1cc(S(=O)(=O)NCCc2ccc3c(c2)OCO3)ccc1-n1cnnn1` is 25.7%. Turning to `COC(=O)c1ccccc1OC(=O)c1ccc(Br)o1`, the binding response (% of control) was 102%. On to `CC(C)CNC(=O)COC(=O)c1ccc(Cl)c(S(N)(=O)=O)c1`, for which the binding response (% of control) is 107%. The same measure for `O=C(Nc1ccccc1N1CCOCC1)c1cccc([N+](=O)[O-])c1`: 123%; for `O=C(Nc1cccc(-c2cnc3ccccc3n2)c1)c1ccco1`: 147%; for `COc1ccccc1N(C(C)=O)C1SC(=O)N(c2ccccc2)C1=O` (stereo not drawn): 70.1%. As for `CCOC(=O)N1CCN(C(=O)CCNS(=O)(=O)c2cc(Br)cnc2N)CC1`, the binding response (% of control) is 93.9%. Regarding `Cc1ccc(S(=O)(=O)N(Cc2ccccc2)Cc2ccco2)cc1`, the binding response (% of control) was determined as 92.7%.

For `COc1cc(/C=N/NC(=O)Cc2ccccc2)ccc1Oc1ccc([N+](=O)[O-])cc1[N+](=O)[O-]`, the binding response (% of control) came to 107%. The same measure for `CCOCCCNC(=O)C(c1ccccc1)N(Cc1cccs1)C(=O)CNC(=O)c1ccccc1` (stereo not drawn): 222%. The figure for `O=C1CC2(CON=C2c2ccc(F)cc2)C(=O)N1c1ccc(F)cc1` (stereo not drawn) is 72.5%; for `CCOC(=O)C(=O)Nc1ccccc1C(=O)Nc1ccc(OC)cc1` it is 101%.

For the molecule `CCC(C)[C@H](NC(=O)N1CCCC1)C(=O)OC` (stereo partly drawn), the binding response (% of control) amounted to 117%. The same measure for `COc1ccc(C)cc1S(=O)(=O)N(CC(=O)O)c1ccc(F)cc1`: 102%; for `CCOC(=O)C1=C(c2ccccc2)OC(N)=C(C#N)C1C(C)C` (stereo not drawn): 109%. The same measure for `CS(=O)(=O)N1CCCC(C(=O)NCCc2ccccc2)C1` (stereo not drawn): 71.4%; for `O=C(NC1(C(F)(F)F)C(=O)Nc2c1c(=O)[nH]c(=O)n2Cc1ccccc1)c1ccc(Cl)cc1` (stereo not drawn): 108%. The same measure for `COC(=O)CCN(c1ccccc1)S(=O)(=O)c1ccc(OC)cc1`: 38.5%; for `CNC(=O)c1c(N)sc2c1CCCCC2`: 60.7%; for `COC(=O)c1ccccc1NC(=S)NC(=O)COc1ccc(C(C)C)cc1`: 284%. On to `CCNC(=S)NNC(=O)Nc1ccccc1`, for which the binding response (% of control) was found to be 89.6%. As for `COC(=O)c1cn(NC(=O)C2COc3ccccc3O2)c(=O)c2ccccc12` (stereo not drawn), the binding response (% of control) was 40.7%. The figure for `O=C(COc1ccc2ccccc2c1)Nc1cccc2cccnc12` is 110%. The same measure for `COc1ccc(NC(=O)CCNS(=O)(=O)c2ccc(Br)s2)cc1`: 110%. The figure for `Cc1ccc(S(=O)(=O)N2CC3(C)CN(S(=O)(=O)c4ccc(C)cc4)CC(C)(C2)C3=O)cc1` is 103%. Turning to `Cc1cc(C)nc(SCC(=O)Nc2ncc3c(n2)CC(C)(C)CC3=O)n1`, the binding response (% of control) is 62.4%. Regarding `Cc1cc(NC(=O)Cn2c(=O)c3c(ncn3CCC(C)C)n(Cc3ccccc3)c2=O)no1`, the binding response (% of control) turned out to be 106%. With `O=c1c(Cc2ccc(Cl)cc2Cl)c(O)ccn1Cc1ccc(Cl)cc1`, the binding response (% of control) is 97.7%. On to `CCOc1c2ccc(C(=O)NCc3ccc(OC)cc3)cc2nn1CCOC`, for which the binding response (% of control) worked out at 92.2%. Regarding `O=C(Nc1cccnc1)C1CCCN1S(=O)(=O)c1ccc(Cl)c(Cl)c1` (stereo not drawn), the binding response (% of control) is 114%. Turning to `COc1ccccc1CNc1ccc(C(=O)O)cc1`, the binding response (% of control) worked out at 121%. Consider `COc1ccc(OC)c(C2C(C#N)=C(N)Oc3c2c(C)nn3-c2cccc(Cl)c2)c1` (stereo not drawn), for which the binding response (% of control) came to 96.4%.

For `Cc1ccc2c(CN3CCN(CCO)CC3)cc(=O)oc2c1C`, the binding response (% of control) was found to be 111%. Turning to `CCN1CCCC1CNC(=O)C(NC(=O)C1CCC(C)CC1)C(C)C` (stereo not drawn), the binding response (% of control) was 107%.

Regarding `O=C(CN1C(=O)S/C(=C/c2cccs2)C1=O)N1CCOCC1`, the binding response (% of control) turned out to be 99.9%. Regarding `CCOCCCNC(=O)C(c1ccc(Cl)cc1)N(Cc1cccs1)C(=O)CNC(C)=O` (stereo not drawn), the binding response (% of control) amounted to 90%. For the molecule `Cc1ccc(-c2cnc(N)n2C)cc1C`, the binding response (% of control) came to 94.5%. Consider `CCc1ccc(OC)c(S(=O)(=O)NCCOc2ccccc2)c1`, for which the binding response (% of control) stood at 41.2%. The same measure for `Fc1ccc(CNC(=S)Nc2ccccc2Cl)cc1`: -28%; for `COC(=O)CCC(=O)Nc1cccc(C(=O)Nc2cccc(Cl)c2)c1`: 100%; for `Cc1ccc(NC(=O)c2cc(-n3cnnc3)ccc2Cl)cc1`: 100%. Consider `CC1(C)CC(=O)C(C(=S)Nc2ccccc2)=C(NCCN2CCOCC2)C1`, for which the binding response (% of control) came out at 118%.

For the molecule `Cc1ccc(Cn2ncn3c(cc4ccccc43)c2=O)cc1`, the binding response (% of control) stood at 87.2%. The same measure for `O=C(NCc1ccco1)C1CCN(S(=O)(=O)N2CCC3(CC2)OCCO3)CC1`: 45.9%.

Turning to `CCOc1ccc(C2NC(=O)c3sc(=S)n(-c4ccccc4)c3N2)cc1` (stereo not drawn), the binding response (% of control) came out at 87.5%.

With `Cc1ccccc1-n1nc(C)c2cc(C(=O)N3CCN(S(=O)(=O)c4ccc(Cl)cc4)CC3)sc21`, the binding response (% of control) was found to be 94.8%. Take `O=C(Nc1cccc(C(F)(F)F)c1)c1cc2c(s1)-c1ccccc1OC2`: the binding response (% of control) is 119%.

Turning to `COc1ccc2cnnc(SCC(=O)Nc3ccccc3)c2c1OC`, the binding response (% of control) amounted to 118%. The figure for `CCCCN(CC(=O)Nc1c(C)cccc1CC)C(=O)SCC` is 101%. The same measure for `Cc1ccc(C)c(Cn2nnc3c(=O)[nH]c(C4CCCN(C(=O)C5CCCCC5)C4)nc32)c1` (stereo not drawn): 109%. For the molecule `COC(=O)c1cc(OC)c(OC)cc1NC(=O)CCC1CCCC1`, the binding response (% of control) worked out at 107%. The same measure for `COc1ccc(CC(=O)OCc2cc3ccccc3[nH]c2=O)cc1`: 90.7%; for `Cc1cc(NC(=O)c2cnn3c(C(F)(F)F)cc(-c4ccccc4)nc23)no1`: 103%; for `O=C(CN1C(=O)C2C3C=CC(C3)C2C1=O)Nc1cccc2c1CCCC2` (stereo not drawn): 187%. The figure for `Nc1c2c(nc3ccn(Cc4ccccc4)c(=O)c13)CCC2` is 72.4%; for `COC(=O)CSc1nnnn1-c1cccc2ccccc12` it is 106%; for `CN(CCCC(=O)NCc1ccco1)S(=O)(=O)c1ccccc1` it is 98.9%. As for `Fc1ccccc1OCCSc1nnnn1-c1ccccc1`, the binding response (% of control) was determined as 25.6%.

As for `O=C(c1ccco1)N1CCC(c2nc(-c3ccc(F)cc3)no2)CC1`, the binding response (% of control) worked out at 75.6%. Consider `COc1ccc(-c2nc(-c3cccs3)c(-c3cccs3)[nH]2)cc1O`, for which the binding response (% of control) is 102%.

For `Cc1cccc(NC(=S)NC2CC3CCC(C2)N3Cc2ccco2)c1` (stereo not drawn), the binding response (% of control) was found to be 113%.

With `CC(NC(=O)Nc1ccc(F)cc1F)c1ccncc1` (stereo not drawn), the binding response (% of control) came out at 70.2%. The same measure for `CCOc1ccc(-c2c(C(=O)N/N=C/c3ccccc3)nnn2-c2nonc2N)cc1`: 91.3%. For the molecule `CCCN(CCC)CCOc1cc(C)ccc1C(C)C`, the binding response (% of control) amounted to 116%. As to `CC(C)C(CC(=O)NCc1ccco1)c1ccco1` (stereo not drawn), the binding response (% of control) is 172%. Consider `CCOc1ccc(NC(=O)CSc2nc3ccccc3c(=O)n2CCNC(C)=O)cc1`, for which the binding response (% of control) is 97.9%. In the case of `O=C(NN=C1CCCCC1)c1ccccc1OCc1ccc(F)cc1`, the binding response (% of control) was found to be 118%.

Consider `Cc1nc2ccccc2c(=O)n1NC(=O)COc1ccccc1`, for which the binding response (% of control) was found to be 103%. The figure for `CC(C)(C)NC(=O)c1ccc2nsnc2c1` is 141%; for `O=C(Nc1nc(N2C(=O)c3ccccc3C2=O)n(-c2ccccc2)n1)c1ccccc1` it is -19.9%.

With `Cn1c(Cl)cnc1C(O)c1ccccc1` (stereo not drawn), the binding response (% of control) came out at 105%.

For the molecule `Cc1c(Br)c(C(F)(F)F)nn1CC(=O)N1CCCC1`, the binding response (% of control) came to 99.7%. `CCOC(=O)c1[nH]nc(-c2cc(CC)c(O)cc2O)c1-c1cscn1`: the binding response (% of control) was 56.9%. The figure for `CC(=O)N(c1ccc(C(C)C)cc1)C1C=CS(=O)(=O)C1` (stereo not drawn) is 103%; for `CCCCC(=O)Nc1nc(C)c(-c2csc(Nc3cc(Cl)ccc3OC)n2)s1` it is 148%.

As to `COc1cccc(OC)c1C(=O)Nc1ccc(NC(=O)c2ccco2)cc1`, the binding response (% of control) came to 112%. With `CCOC(=O)C1=C(c2ccccc2)NC(=O)NC1c1ccc(OCC#N)c(OC)c1` (stereo not drawn), the binding response (% of control) came out at 119%. The figure for `CCOC(=O)C1Cn2c(nc3c(c2=O)C2(CCCC2)Cc2ccccc2-3)S1` (stereo not drawn) is 102%; for `CCOC(=O)N1CCC(NC(=O)CCCN2C(=O)CSc3ncccc32)CC1` it is 353%.
